Screening data: PubChem, Sanford-Burnham Center for Chemical Genomics
Sampled rows, rich in hits. Any-hit rate of the full collection: about 28%.
CYP2C19 inhib: human CYP2C19 inhibition | inhibition, % at 5 µM | CYP2C19 Supersomes, luciferin-H EGE luminescence, 30 min | 21% of 96,000 active | P33261;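 active = CYP2C19 inhibition above a set limit at 5 µM in the primary screen, cut at about 50% in these data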
CYP2C9 act: activators of human CYP2C9; recombinant CYP2C9, luciferin-H conversion, luminescence; hits give high values; factor 1 = untreated enzyme, 0 = blocked; activation factor at 5 µM; AID 1024; P11712; 1.4% of 96,000 active;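 active = activation factor of 2 or more for CYP2C9 at a 5 µM dose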
Target sequence (P11712 whole entry, looked up): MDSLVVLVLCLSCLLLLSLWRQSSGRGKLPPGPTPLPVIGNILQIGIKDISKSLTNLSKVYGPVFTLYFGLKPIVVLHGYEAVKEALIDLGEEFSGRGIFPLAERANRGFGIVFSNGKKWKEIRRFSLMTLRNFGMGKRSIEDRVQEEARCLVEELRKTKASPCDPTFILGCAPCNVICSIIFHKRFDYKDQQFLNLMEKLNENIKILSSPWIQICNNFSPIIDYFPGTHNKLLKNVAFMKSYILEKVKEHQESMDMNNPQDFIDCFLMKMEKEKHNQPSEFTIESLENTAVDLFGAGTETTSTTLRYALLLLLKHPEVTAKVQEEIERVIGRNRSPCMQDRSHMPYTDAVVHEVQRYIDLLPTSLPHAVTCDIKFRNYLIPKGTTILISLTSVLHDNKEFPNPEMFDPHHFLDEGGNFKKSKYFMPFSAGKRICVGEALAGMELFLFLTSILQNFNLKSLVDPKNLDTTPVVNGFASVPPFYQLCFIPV
CYP2C9 inh: human CYP2C9 inhibition. P11712. CYP2C9 Supersomes, luciferin-H conversion, luminescence. inhibition, % at 5 µM. 20% of 96,000 active;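 active = blocking of liver enzyme CYP2C9 beyond about 50% at 5 µM, limit read from the data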
CYP2C19 activ: increases human CYP2C19 enzyme activity | P33261 | recombinant CYP2C19, luciferin-H EGE luminescence; hits give high values; 0 = fully inhibited enzyme, 1 = untreated enzyme | activation factor at 5 µM | 96,000 tested, under 10 active;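 active = activation factor of at least 2 at 5 µM in the primary screen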
Pyk2 oligo antag: antagonists of human Pyk2 oligomerization; Q14289; Q293 cells, Pyk2 FERM NanoBiT luminescence; hits give low values; z-score (the deposit names both 25 µM and 10 µM); 0.83% of 99,000 active;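 active = Z-score of -3 or lower, scaled per plate to the spread of control and sample wells; inactive = z-score above -3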;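 note: negative z-score means lost luminescence so less FERM oligomerization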
Of the large screens only hits and unclear results are named; the others gave an inactive call.

COc1ccc(N2CCN(C(=O)c3ccc(CS(=O)(=O)c4ccc(OC)cc4)o3)CC2)cc1	CYP2C9 inh 77.7 (no result: Pyk2 oligo antag)
CC(C)OCCCNC(=O)NC12CC3CC(CC(C3)C1)C2	CYP2C19 inhib 57
FC(F)(F)c1cccc(N2CCN(c3nnnn3-c3ccccc3)CC2)c1	CYP2C19 inhib 98, CYP2C9 inh 100
CCN=C(NCC)SC1CC(=O)N(c2ccc(OC)cc2)C1=O (stereo not drawn)	CYP2C19 inhib 70
Cc1cccc(Nc2nc(N3CCCC3)nc(N3CCCC3)n2)c1	none
CCCCCCCOc1ccc(OC(=O)c2cccnc2)cc1	CYP2C19 inhib 66, CYP2C9 inh 77
O=c1[nH][nH]c(C(F)(F)F)c1C=NCc1ccc(Cl)cc1	CYP2C19 inhib 58
CC(C)(C)S(=O)c1cccs1 (stereo not drawn)	none
CCOC(=O)N1CCN(C(=O)CSc2nnc(Cc3ccccc3)o2)CC1	none (no result: Pyk2 oligo antag)
O=c1c2ccccc2nc(-c2ccoc2)n1CCc1ccccc1	CYP2C19 inhib 58, CYP2C9 inh 56
CCn1c(Cc2ccccc2)nnc1SCC(=O)Nc1nc(C)c(C)s1	none
CCCCOC(=O)n1c(=O)oc2cc(S(=O)(=O)N3CCCCC3)ccc21	Pyk2 oligo antag -3.1
COc1ccc(CCN(C(=O)C(F)(F)F)C(C(=O)NC2CCCCC2)c2ccc(C)s2)cc1OC (stereo not drawn)	none
Cn1nc(-c2ccccc2)c(C(=O)Nc2ccc(Cl)cc2)c1Cl	CYP2C19 inhib 63.1
O=C(Nc1ccc(Cl)cc1)N1CCC(c2nc(-c3ccc(F)cc3)no2)CC1	none
N#C/C(=C/c1ccc(Sc2nc3ccccc3[nH]2)o1)c1ccccc1F	CYP2C19 inhib 95, CYP2C9 inh 90
CSc1nc(C)cc(SCCO)n1	none
O=C(O)CCC(=O)Nc1nc2ccccc2s1	none
N#Cc1cc(C(=O)c2cc(Br)ccc2O)cn(C2CC2)c1=O	CYP2C19 inhib 50.8
COc1ccc(NC(=O)CSc2nc(-c3ccncc3)nn2CC(=O)N2CCCC2)cc1	CYP2C19 inhib 92.1, CYP2C9 inh 83.4
Cc1cc(C)n(CC(=O)c2ccc(Br)cc2)c(=O)c1C#N	none
Cc1cc(C)n(CC(=O)n2c(C)c(C)c3ccccc32)n1	none (no result: CYP2C19 inhib, CYP2C9 act, CYP2C9 inh, CYP2C19 activ)
Cc1cccc(Nc2nc(NCc3ccco3)nc(N3CCOCC3)n2)c1	CYP2C19 inhib 82, CYP2C9 inh 92
COc1ccc(C/C(N)=N/OC(=O)c2cccc([N+](=O)[O-])c2)cc1	none (no result: CYP2C19 inhib, CYP2C9 act, CYP2C9 inh, CYP2C19 activ)
O=C1N=C(N2CCC(Cc3ccccc3)CC2)S/C1=C/c1cn[nH]c1-c1ccccc1	CYP2C9 inh 60
N#Cc1c(N)nc2c(c1-c1ccncc1)CCCC2	CYP2C19 inhib 76
Cc1ccc(NC(=O)Cn2nc(C(F)(F)F)c3c2CCC3)cc1	CYP2C19 inhib 50.3
COc1ccc(/C=N/n2cnnc2SCc2ccccc2)cc1	none
CCOc1cc(/C=N/n2cnnc2)ccc1OCC(=O)Nc1ccccc1OC	CYP2C19 inhib 54, CYP2C9 inh 70
COc1ccc(-c2noc(CSc3nnc(Cc4ccccc4)n3-c3cccc(C)c3)n2)cc1OC	CYP2C19 inhib 97.9, CYP2C9 inh 54.6
COC(=O)c1cc(Br)c(=O)n(Cc2cccnc2)c1	none
CC1(C)NC(=O)N(CCCCOc2ccc(Cl)cc2)C1=O	CYP2C19 inhib 86.2
Cc1nn(Cc2ccc(Cl)cc2)c(C)c1NC(=O)CSc1nc2c(c(C(F)(F)F)n1)CCc1ccccc1-2	CYP2C9 inh 72
O=C(CN1CCC(O)(c2ccccc2F)CC1)NCCc1c[nH]c2ccccc12	CYP2C9 inh 80.3
CCN(CC)S(=O)(=O)c1ccc(NC(=O)COC(=O)CN2C(=O)c3ccccc3C2=O)cc1	CYP2C9 inh 81
COc1ccc(CCn2nnnc2C(CC(C)C)N2CCC(C(N)=O)CC2)cc1OC (stereo not drawn)	none
COc1ccc(Cn2ccc(=O)c(Cc3c(Cl)cccc3Cl)c2C)cc1	CYP2C19 inhib 76.8
CCOC(=O)c1[nH]c(Cc2[nH]c(C(=O)OCC)c(C)c2CCC(=O)OC)c(CCC(=O)OC)c1C	CYP2C19 inhib 58, CYP2C9 inh 72
O=C(O)c1[nH]nc2c1COc1ccccc1-2	none
O=C(CCn1c(=O)[nH]c2ccsc2c1=O)N1CCc2ccccc2C1	none
CCc1ccc(-c2ccc(C(=O)C(F)(F)F)[nH]2)cc1	none
O=C(COc1ccc(Cl)cc1)N(Cc1ccccc1)c1ccccn1	CYP2C19 inhib 98, CYP2C9 inh 55
Cc1cc(C)c[n+](-c2nc3ccccc3nc2[N-]S(=O)(=O)c2ccc(Cl)cc2)c1	none (no result: CYP2C19 inhib, CYP2C9 act, CYP2C9 inh, CYP2C19 activ)
O=C(NC1CCCCC1)c1cccnc1C(=O)O	none
Cc1ccc(NS(=O)(=O)c2cccc(C(=O)OCC(=O)NCc3ccco3)c2)cc1	CYP2C19 inhib 59.2, CYP2C9 inh 85.8
Cn1c(=O)c2ncn(CC(=O)Nc3cccc(-c4nc5ccccc5s4)c3)c2n(C)c1=O	CYP2C9 inh 50
Cc1sc2nc(C3CC3)nc(SCC(=O)N3CC(=O)Nc4ccccc43)c2c1C	CYP2C9 inh 66
Cc1ccc(Nc2cc(-n3cccn3)ncn2)c(C)c1	CYP2C19 inhib 60.7
Cc1ccc(CC(=O)OCCNC(=O)c2cccnc2)cc1	none
Cc1cc(C)c(C)c(OCC(=O)N2CCCCCC2)c1	none
COCCCn1c(SCC(=O)n2c(C)c(C)c3ccccc32)nnc1-c1ccoc1C	CYP2C19 inhib 88.8
COc1cc(CO)cc(Br)c1OCC(=O)N1CCCCC1	CYP2C9 act 2.2
COc1ccc(CN(Cc2ccccn2)S(=O)(=O)c2ccc(-n3cnnn3)cc2)cc1	none (no result: CYP2C19 inhib, CYP2C9 act, CYP2C9 inh, CYP2C19 activ)
CCOC(=O)CSC1=C(C#N)C(c2ccc(Cl)cc2)CC(=O)N1 (stereo not drawn)	CYP2C19 inhib 96, CYP2C9 inh 98 (no result: Pyk2 oligo antag)
Cc1ccc(N=C(NOCc2ccc(Cl)cc2Cl)c2nonc2N)c(C)c1	CYP2C9 inh 74
CCOC(=O)c1[nH]c(C)c(/C(O)=C2\C(=O)C(=O)N(CCCN(C)C)C2c2cccnc2)c1C (stereo not drawn)	none
N=c1c2c(-c3ccccc3)c(-c3ccccc3)n(Cc3ccco3)c2ncn1Cc1ccco1	CYP2C19 inhib 66.0, CYP2C9 inh 83.0
CCC(C)NS(=O)(=O)c1ccc(OCC(=O)Nc2ccc3c(c2)OCO3)cc1 (stereo not drawn)	none
Cc1cccc(C)c1NC(=O)C1C2C=CC(C2)C1C(=O)NCc1ccccn1 (stereo not drawn)	none
N/C(COc1ccccc1)=N\NC(=O)c1cccnc1Oc1ccccc1	none
C/C(=N\Nc1ccc([N+](=O)[O-])cc1)c1cccc(N)c1	CYP2C19 inhib 90.4
CCC(Oc1ccccc1)C(=O)Nc1ccc(S(=O)(=O)NCC2CCCO2)cc1 (stereo not drawn)	CYP2C9 inh 90.8
CCCCc1c(O)nc(SCC(=O)NCCc2ccc(OC)c(OC)c2)[nH]c1=O	none
